Compounds with a hit are over-represented: about 12% of the library has one in this group of screens.
HP1b binding inh: HP1-beta chromodomain-methylated histone interaction inhibition. P83916. 390,000 compounds, 0.56% hits. AID 540317. Potency, µM (titrated, usually from 114 µM), for the others: at the top dose activity change, negative = inhibition, hits mostly inhibitors. AlphaScreen HP1-beta / biotin-H3K9me3 peptide binding; note: nearly all actives have a fitted effect of over 70% in size
Target sequence (P83916 whole entry, looked up): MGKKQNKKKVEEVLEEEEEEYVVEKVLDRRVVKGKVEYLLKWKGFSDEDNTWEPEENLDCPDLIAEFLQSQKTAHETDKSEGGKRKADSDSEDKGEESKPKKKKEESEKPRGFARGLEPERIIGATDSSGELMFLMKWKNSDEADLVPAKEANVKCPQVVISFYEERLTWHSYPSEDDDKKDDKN
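Compound inhibition of the preformed complex between 50 nM HP1-beta and 50 nM biotinylated H3K9me3 peptide was read by AlphaScreen. Buffer was PBS pH 7.4 with 0.01% Tween-20. Incubations ran 30 min at room temperature, with 10 ug/mL donor/acceptor beads.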
PLK1 PBD block: blocks phosphopeptide binding to human PLK1 polo-box domain; P53350; Plk1 PBD binding of FITC phosphopeptide, fluorescence polarization; Potency, µM, inactives show max response, negative = inhibition, actives largely listed as inhibitors; 360,000 compounds, 2.8% hits; AID 720504; note: series mostly up to about 57 µM; % is set by controls: 0 for no effect and ±100 for the full control effect; nearly all actives have a fitted effect of over 65% in size
JMJD2A Tudor: JMJD2A Tudor domain (human) inhibition; O75164; AlphaScreen JMJD2A-Tudor / H3K4me3 peptide binding; Potency, µM (top dose mostly 114 µM), inactives show top-dose activity change, negative = inhibition, actives largely listed as inhibitors; 390,000 compounds, 4.4% hits; AID 504339; note: % is set by controls: 0 for no effect and ±100 for the full control effect; nearly all actives have a fitted effect of over 50% in size
Sfp PPTase inh: inhibitors of Bacillus subtilis Sfp phosphopantetheinyl transferase; Q9F4F7; Biochemical Sfp PPTase activity, qHTS; Potency, µM, for inactives: largest response in the series, negative = inhibition, actives largely listed as inhibitors; 310,000 compounds, 3.5% hits;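 note: the enzyme is Sfp with the accession as filed and its product quenches rhodamine fluorescence; 0% = enzyme reaction without inhibitor and -100% = no enzyme wells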
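Compounds were incubated with enzyme (final 15 nM) for 15 min at room temperature before substrate addition started the reaction. Fluorescence at 525 nm excitation, 598 nm emission was recorded immediately and after 30 minutes.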
BAZ2B inh: BAZ2B (human) inhibition; Q9UIF8; AlphaScreen BAZ2B-H3K14Ac peptide displacement; AID 504333; Potency, µM (titrated, usually from 114 µM), inactives show top-dose activity change, negative = inhibition, hits mostly inhibitors; 360,000 compounds, 4.4% hits; note: % is set by controls: 0 for no effect and ±100 for the full control effect; nearly all actives have a fitted effect of over 60% in size
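AlphaScreen displacement of biotin-H3(5-23)K14Ac peptide (50 nM final) from BAZ2B (50 nM final) in PBS pH 7.4, 0.01% Tween-20; complex preformed 30 min RT, then compounds (top 110 uM) 30 min RT, beads 20 min dark.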
G9a block: G9a (human) methyltransferase inhibition. Potency, µM (highest dose often 102 µM), for inactives: at the highest dose activity, negative = inhibition, hits mostly inhibitors. Q96KQ7. AID 504332. 350,000 compounds, 8.8% hits. G9a H3K9 monomethylation, AlphaScreen, 2 h; note: % is set by controls: 0 for no effect and ±100 for the full control effect; nearly all actives have a fitted effect of over 75% in size
Target sequence (Q96KQ7 913-1193 limits assumed): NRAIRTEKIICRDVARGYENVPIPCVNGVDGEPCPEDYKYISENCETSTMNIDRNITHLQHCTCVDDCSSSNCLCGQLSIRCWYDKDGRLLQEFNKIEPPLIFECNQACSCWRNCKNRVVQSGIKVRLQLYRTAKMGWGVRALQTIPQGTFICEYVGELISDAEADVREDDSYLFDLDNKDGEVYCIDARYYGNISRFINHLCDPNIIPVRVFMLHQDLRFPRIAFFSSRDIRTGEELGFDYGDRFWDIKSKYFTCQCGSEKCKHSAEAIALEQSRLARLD
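G9a (20 nM) preincubated 15 min RT with compounds, then 500 nM biotinylated H3K9 peptide and 20 uM SAM added; 2 h RT reaction. Monomethyl-H3K9 product detected by AlphaScreen with anti-H3K9me1 antibody, streptavidin donor and anti-rabbit IgG acceptor beads.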
An asterisk follows results filed as active; ? = inconclusive; . = no result shown; ! = not confirmed by another sample; [ ] = dose if it differs, or a comment. Calls come from the whole dose curve; as a rule, active = well fitted curve in the direction sought with a large enough effect; inconclusive = small, poorly fitted or top-dose-only effect, or another doubt; inactive = no such curve, though single readings can be large; an effect the other way counts as inactive or inconclusive. Potency is the fitted concentration of half-maximal effect.

SMILES | HP1b binding inh | PLK1 PBD block | JMJD2A Tudor | Sfp PPTase inh | BAZ2B inh | G9a block
O=C(c1ccc([N+](=O)[O-])cc1)N1CCC(Cc2ccccc2)CC1 | -8% | ? | ? | -3% | ? | -35%
CC1(C(=O)Nc2ccc3nc[nH]c3c2)CCN1C(=O)c1ccccc1CCc1ccccc1 (stereo not given) | . | -8% | . | . | . | .
CCS(=O)(=O)C1=NN2C(=N)/C(=C\c3ccc(OCCOc4cccc(OC)c4)c(OC)c3)C(=O)N=C2S1 | 5% | 24µM* | 56µM* | -29% | 35µM* | 56µM*
CCN(C(=O)COC(=O)c1nc(Cl)ccc1Cl)C1CCS(=O)(=O)C1 (stereo not given) | 3% | -7% | -14% | . | -3% | 1.4µM*
COc1cccc(CN2CCN(Cc3cc(OC)c(OC)c(OC)c3)CC2)c1OC | ? | -7% | 7.9µM* | -20% | 56µM* | 2.8µM*
COc1ccccc1NC(=S)N(CCCN1CCOCC1)Cc1cn(C)c2ccccc12 | -7% | ? | ? | -6% | ? | ?
Cc1ccc(OCc2ccc(C(=O)O)o2)c([N+](=O)[O-])c1 | 20% | -5% | -11% | -12% | -4% | 50µM*
O=C(Nc1c(C(=O)c2ccc(Cl)cc2)oc2ccccc12)c1cc(=O)c2ccccc2o1 | 62% | . | -6% | . | 24% | 20%[59 µM]
COCCNc1nc(NCCOc2ccccc2)c2sc(-c3ccccc3)cc2n1 | . | 1% | . | . | . | .
CCOc1cc(CN2CCN(c3ncccn3)CC2)ccc1OC | ? | 4% | 2.8µM* | -9% | 79µM* | .
CC(C)CN(C(=O)COC(=O)CSc1ccc([N+](=O)[O-])cc1)C1CCS(=O)(=O)C1 (stereo not given) | -4% | 19µM* | -21% | . | -1% | -36%
COc1ccc(Nc2cc(C)c3c(O)cccc3n2)cc1 | -13% | 27µM* | -28%[11.4 µM] | ? | 45µM* | .
O=C(O)CC(NCc1ccco1)C(=O)OCCCl (stereo not given) | -3% | -7% | 28µM* | -46% | ? | 7.9µM*
CCn1c(C)c(C)c2cc(C(=O)NCCCN3CCCCC3)ccc21 | 1% | -1% | ? | 4% | 40µM*! | ?
Cc1ccc(/C=N/N2C(=O)C3C(C2=O)C2C=CC3C23CC3)o1 (stereo not given) | 16% | -5% | -7% | -6% | -3% | -4%[59 µM]
CSc1ccc(CNC(=O)Cn2nc(C)c3c(C)n(-c4ccc(C)cc4)nc3c2=O)cc1 | 35% | -9% | 11% | 12% | -17% | -3%[59 µM]
CCOc1ccc(N2CC(C(=O)Nc3ccc(S(=O)(=O)Nc4nccs4)cc3)CC2=O)cc1 (stereo not given) | -4% | -2% | -7% | 11% | -24% | ?
Cc1ccc[n+](CC(=O)Nc2ccc(N(C)C)cc2)c1 | 18% | -11% | -33% | -7% | ? | .
CCOC(=O)c1[nH]c(C)c(/C(O)=C2\C(=O)C(=O)N(CCCN3CCOCC3)C2c2cccs2)c1C (stereo not given) | 28% | -8% | -17% | -18% | -15% | .
O=C(NCCCNC(=O)c1cc(Cl)ccc1Cl)c1ccco1 | 10% | -17% | -10% | 17% | 9% | 28%
O=c1cc(-c2ccccc2Cl)oc2c(Br)ccc(O)c12 | 18% | 1% | -26% | 11% | -12% | 56µM*!
O=C(CSc1nnc2n1CCCN2)c1ccc([N+](=O)[O-])cc1 | -1% | ? | ? | -12% | -38% | 40µM*
NC(=O)C1(NC(=O)[C@@H]2CC3(CC(c4cccc(NC(=O)c5cc([N+](=O)[O-])cc([N+](=O)[O-])c5)c4)=NO3)CN2C(=O)c2ccccc2)CC1 (stereo not given in full) | 19% | ? | ? | 79µM* | -38% | .
CCOC(=O)c1c(-c2ccccc2)csc1NC(=O)c1cc(-c2ccccc2OC)on1 | -16% | 24µM* | 1% | . | . | .
C#CCOCCOCCOCCNc1nc(N2CCN(C(=O)[C@H](CCCCN)n3cc([C@@H](N)[C@H](C)CC)nn3)CC2)nc(N2CCN(C(=O)[C@H](CCC(=O)O)n3cc([C@@H](N)CCCCN)nn3)CC2)n1 | 65% | 1% | ? | . | . | .
SMILES | HP1b binding inh | PLK1 PBD block | JMJD2A Tudor | Sfp PPTase inh | BAZ2B inh | G9a block
N#C/C(=C\c1c[nH]c2ccccc12)C(=O)NC1CC1 | 16% | -4% | -8% | 0% | -8% | .
CCOC(=O)N1CCC(N2CCN(S(=O)(=O)c3ccc(OC)cc3)CC2)CC1 | -11% | 7% | 18µM* | 4% | -10% | ?
Cc1cc(C2=NNC(=NC3CC3)SC2)c(C)n1-c1c(C)n(C)n(-c2ccccc2)c1=O | 25% | 3% | -6% | ? | -11% | ?
O=C1c2ccccc2C(=O)N1c1cccc(=O)[nH]1 | . | . | -11% | . | . | .
O=[N+]([O-])c1cc(Cl)ccc1N1CCN(c2ccccc2O)CC1 | ? | -9% | 40µM* | 2% | 14µM* | ?
CCC(=O)Nc1ccc(C(=O)COC(=O)CCN2C(=O)C3CC=CCC3C2=O)cc1 (stereo not given) | -10% | -15% | -23% | . | 13% | 50µM*
CC(=O)N1CCN(CC(C)(C)NS(=O)(=O)c2ccccc2)CC1 | 25% | -9% | -4% | . | . | .
Cc1ccc(C(=O)N(C)c2nnc(-c3ccncc3)s2)cc1 | 8% | -8% | 79µM* | -4% | -34% | .
CCCN1CNc2c(c(=O)[nH]c(=S)n2CCc2ccccn2)C1 | 18% | . | -3% | . | . | .
CCN(CC)CCN1C(=O)C(=O)/C(=C(/O)c2cnn(-c3ccccc3)c2C)C1c1cccnc1 (stereo not given) | 22% | 1% | -5% | 14% | -9% | -6%[12.7 µM]
COc1ccc(-c2nn(-c3ccccc3)cc2C(N)=O)cc1OC | 54% | -8% | -10% | 16% | -4% | .
Cc1cc2c(s1)c1cnn(Cc3ccc(-n4cncn4)cc3)c(=O)c1n2C | . | . | -23% | . | . | .
Clc1cccc(/C=N/Nc2ncnc3ccccc23)c1 | -7% | 4% | ? | -35% | 35µM* | .
O=C(NNc1c2ccccc2nc2ccccc12)c1ccccc1O | -8% | -1% | ? | ? | 7.9µM* | ?
Fc1ccccc1NC(=S)NCCc1ccccc1 | 76% | 3µM* | -21%[11.4 µM] | 10% | -1% | 15%[59 µM]
COc1ccc(C(=O)/C=C/C(=O)N(CC(=O)NC2CCCCC2)Cc2ccccc2OC)c(O)c1 | 26% | ? | -14%[57.1 µM] | 3.2µM* | -29% | 18µM*
Cc1c(C(=O)NCc2cccnc2)sc2nc(-c3ccc(F)cc3)cn12 | 54% | -5% | -11% | 10% | -38% | 45µM*

Compound activity (PubChem BioAssay)
